Assay results from PubChem BioAssay AID588850 (Sanford-Burnham Center for Chemical Genomics, 2011).
The campaign covered roughly 360,000 compounds. About 3,100 (0.86%) were called active. The entries come from a sample that favours actives as a whole. Unmarked numbers belong to inactive results.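 Rule for the calls: active = at least 50% inhibition at 5 µM, scaled per plate between neutral and stimulator controls; inactive = the rest.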

Assay: inhibitors of PAF-induced NF-kB signaling, primary screen, cell-based, GFP fluorescence, uHTS (AID 588850);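 note: PAF is a Pseudomonas aeruginosa culture filtrate used as stimulus; plate controls were PAF-stimulated DMSO wells for no effect and unstimulated DMSO wells for full effect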
Settings: KKLEB NF-kB-GFP reporter, GFP fluorescence overnight, at 5 µM, hits give high values
Work on `C=CCN1C(=O)C2(C(C(=O)OCC)=C(N)Oc3c2c(=O)oc2ccccc32)c2ccccc21` (centres undefined) yielded an inhibition of -5.7%.
`CCC1(C)CC(CCNCc2ccc(N(C)C)cc2)(c2ccc(F)cc2)CCO1` (centres undefined) gave an inhibition of 22.8%.
`Cc1cccc(NC(=O)OC2CN3CCC2CC3)c1` (centres undefined) gave an inhibition of 9%.
In the case of `CC1(C)C(c2ccccc2)=NC(c2cccnc2)=[N+]1[O-]`, the inhibition is reported as 7.5%.
With `c1cncc(CNC2=NCCC2)c1` the inhibition was 13.7%.
In the case of `CC=C(C)C(=O)OC1CCN2CC=C(COC(=O)C(O)(C(C)OC)C(C)(C)O)C12` (centres undefined), the inhibition is reported as 1.6%.
`COC(=O)COc1cc(C)cc2oc(=O)c3c(c12)CCCC3` gave an inhibition of 5.1%.
In the case of `COC(=O)C1=C(c2ccccc2OCc2ccccc2)C[C@@H]2CC[C@H]1N2C(=O)NCc1ccc(OC)cc1`, the inhibition is reported as -7.5%.
`Cc1cc(C)c2c(c1)NP(=S)(c1ccccc1)N2` (centres undefined) gave an inhibition of 24.3%.
For `CN(C)CC1CCCCC1=O` (centres undefined), the inhibition was 6%.
In the case of `C[C@]12CC[C@H](O)C[C@H]1CC[C@@H]1C2CC[C@]2(C)[C@@H](C3=CC(=O)OC3)[C@@H](O)C[C@]12O` (some centres undefined), the inhibition is reported as 53.2% (active).
With `COC(=O)C1=C(c2ccccc2)C[C@@H]2CC[C@H]1N2C(=O)N1CCCCC1` the inhibition was -2.3%.
Work on `O=c1c2ccccc2[nH]c(=S)n1-c1cccc(Cl)c1` yielded an inhibition of -27.2%.
In the case of `CC(=CCOc1ccc2ccc(=O)oc2c1)C1=CC(=O)C(C)(C)O1`, the inhibition is reported as 75.5% (active).
Molecule `O=C(CCN1CCCCC1)NCC(=O)Nc1ccc(Br)cc1C(=O)c1ccccc1` has an inhibition of -1.9%.
Molecule `Cc1nn(-c2ccccc2)c(C)c1NC(=O)COC(=O)Cc1ccccc1` has an inhibition of 5.1%.
For `COc1ccc(-n2nnnc2C(c2cccc3ccccc23)N2CCC(n3c(=O)[nH]c4ccccc43)CC2)cc1` (centres undefined), the inhibition was 53.2% (active).
Work on `CCOP(=O)(OCC)C(NC(=O)NC)C(N)=O` (centres undefined) yielded an inhibition of -12.3%.
For `COC1C(O)C(C)OC(OC2CCC3(C=O)C(CCC4C3CCC3(C)C(C5=CC(=O)OC5)CCC43O)C2)C1O` (centres undefined), the inhibition was 91.1% (active).
With `CC(C)Oc1cccc(C(=O)C2CCCN(C3CCOCC3)C2)c1` (centres undefined) the inhibition was -10.1%.
Work on `O=C1NCN(c2ccccc2)C12CCN(C(c1cccs1)c1nnnn1C1CCCCC1)CC2` (centres undefined) yielded an inhibition of -6.5%.
For `CN(C)S(=O)(=O)c1cc(C(=O)N2CCC(C(=O)O)(c3ccccc3)CC2)ccc1Cl`, the inhibition was 7.2%.
`COc1cccc(C(c2nnnn2-c2ccc3c(c2)OCCO3)N2CCC3(CC2)C(=O)NCN3c2ccccc2)c1OC` (centres undefined) gave an inhibition of -0.8%.
In the case of `CCOC(=O)CC1=C(C(=O)OCC)C2(C(=O)N1)C(C(=O)OC)=C(N)Oc1ccccc12` (centres undefined), the inhibition is reported as -14%.
